Here are results for 37 molecules from publication PMC5540273 (PLoS ONE, 2017).

SMILES strings stand for the structures.
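Note: KINOMEscan kinase panel screen.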

The first experiment relates to TXK. To be noted: concentration: 1 μM, replicates: in singlicate; n = 1.
`Cl.c1ccc(Cn2cnc3cc(Nc4ncnc5ccccc45)ccc32)cc1` [GW272142]: the “%Inh” value came to 0%.

For `O=C(Nc1ccc2c(c1)OCO2)NC1CCN(c2ccnc(NCc3ccc(F)cc3)n2)CC1` [GSK1379859], the “%Inh” value came out at 0%.

Take `CCn1c(-c2ccoc2)nc2cnccc21` [SB-733887]: the “%Inh” value was 28%.

Take `COc1cc2nccc(Nc3ccc(OCc4ccc(NC(C)=O)cc4)cc3)c2cc1OC.Cl` [GW440135]: the “%Inh” value worked out at 6%.

Regarding `CCC(=O)c1c(-c2ccccc2)c2cc(Cl)ccc2c(=O)n1Cc1cc(S(C)(=O)=O)n(CC(F)F)n1`, the “%Inh” value came out at 6%.

For the molecule `Nc1nc(-c2ccccc2F)c(-c2ccnc3ccccc23)s1` [GW560459], the “%Inh” value worked out at 0%.

For `COc1ccc(-c2coc3ccc(-c4nnc(SCc5cccc(C#N)c5)o4)cc23)cc1`, the “%Inh” value was 2%.

`CCn1c(-c2nonc2N)nc2ccccc21` [SB-693162/GW549034]: the “%Inh” value was determined as 12%.

Regarding `Nc1ncnc2c1ncn2-c1cccc(F)c1` [SKF-97560], the “%Inh” value worked out at 0%.

`COc1cc2ncn(-c3cc(OCc4ccc(S(C)(=O)=O)cc4)c(C(N)=O)s3)c2cc1OC` [GW869979]: the “%Inh” value amounted to 0%.

As to `Cc1c(Cn2c(C)nn3c(=O)cc(N4CCO[C@H](C)C4)nc23)cccc1C(F)(F)F` [GSK2373690], the “%Inh” value was 3%.

For `COC(=O)c1c(-c2ccccc2)c2cc(Br)ccc2c(=O)n1Cc1ccc(S(C)(=O)=O)cc1`, the “%Inh” value worked out at 12%.

On to `COc1cc2ncn(-c3cc(OCc4ccncc4Br)c(C(N)=O)s3)c2cc1OC` [GW854278], for which the “%Inh” value is reported as 21%.

Turning to `O=C1NC(=O)C(c2ccccc2)=C1Nc1cccc(O)c1` [SB-390534], the “%Inh” value came to 14%.

Take `COc1ccc(CNC(=O)NC2CCN(c3ccnc(Nc4ccc(F)cc4)n3)C2)cc1` (centres unmarked) [GSK1379706]: the “%Inh” value came to 0%.

Consider `COc1cc2nccc(Nc3cccc(Oc4ccccc4)c3)c2cc1OC.Cl` [GW284543], for which the “%Inh” value is recorded as 3%.

Turning to `Cc1nnc(-c2ccc(C)c(-c3ccc(C(=O)O)cc3)c2)o1` [GW608005], the “%Inh” value was 0%.

Regarding `Cc1cccc(-c2nc(Nc3ccc4c(cnn4C)c3)c3ccccc3n2)n1` [GW876731], the “%Inh” value is listed as 10%.

As to `Cc1nc(N(C)[C@H]2CN(C(=O)CC#N)CC[C@H]2C)c2cc[nH]c2n1`, the “%Inh” value amounted to 8%.

Turning to `COc1cc(Nc2ccnc3ccc(C(F)(F)F)cc23)cc(OC)c1OC` [GW577382], the “%Inh” value is 54%.

On to `COc1cccc(-n2cnc3c(N)ncnc32)c1` [SKF-97416], for which the “%Inh” value was found to be 11%.

Take `COc1ccc(-c2cc3c(C)nc(N)nc3n([C@H]3CC[C@H](OCCO)CC3)c2=O)cn1`: the “%Inh” value is 2%.

Take `COc1cc2ncn(-c3cc(OCCCc4ccccc4)c(C(N)=O)s3)c2cc1OC` [GSK205189]: the “%Inh” value was 0%.

With `CN1C(=O)C(Nc2ccccc2)=C(c2ccccc2)C1=O` [SB-300079], the “%Inh” value amounted to 0%.

For `O=C(NCc1cccs1)c1cc(C(=O)c2c(Cl)cccc2Cl)c[nH]1` [GW823670], the “%Inh” value is 0%.

As for `CCCNC(=O)Nc1ccc(Oc2ncnc3ccn(C)c23)cc1`, the “%Inh” value came to 0%.

As to `Nc1nccc2scc(-c3ccc4c(c3)CCN4C(=O)Cc3ccccc3)c12` [GSK2576924], the “%Inh” value was determined as 4%.

`CCC(=O)c1c(-c2ccccc2)c2cc(Cl)ccc2c(=O)n1Cc1cc(S(C)(=O)=O)n(CCC(C)(C)O)n1`: the “%Inh” value worked out at 18%.

On to `Nc1nc(N)c2nc(-c3ccccc3)[nH]c2n1` [SKF-12778], for which the “%Inh” value came to 25%.

In the case of `COc1ccc(-c2cc3c(C)nc(N)nc3n([C@H]3CC[C@H](O)CC3)c2=O)cn1`, the “%Inh” value stood at 0%.

As for `Cc1ccccc1COc1cc(-n2cnc3cc(Cl)ccc32)sc1C(N)=O` [GW813349], the “%Inh” value was determined as 9%.

On to `COc1ccc(-n2cnc3c(N)ncnc32)cc1` [SKF-97236], for which the “%Inh” value turned out to be 12%.

As to `COC(=O)c1c(-c2ccccc2)c2cc(C)ccc2c(=O)n1Cc1ccccc1`, the “%Inh” value came out at 0%.

As for `O=C(Nc1n[nH]c2cc(-c3ccccc3F)ccc12)C1CC1` [SB-733371], the “%Inh” value is recorded as 12%.

Consider `COc1cc(Nc2nccc(N3CCC(NC(=O)C4COc5ccccc5O4)C3)n2)cc(OC)c1OC` (centres unmarked) [GSK1379761], for which the “%Inh” value was determined as 10%.

Turning to `O=C(Nc1n[nH]c2nc(-c3ccccc3)c(Cl)cc12)C1CC1` [SB-734909], the “%Inh” value is 4%.

Regarding `O=c1cc(N2CCOCC2)nc2n(Cc3ccc(F)c(Cl)c3)ccn12` [GSK2297099], the “%Inh” value came to 0%.

A further experiment relates to TYK2(JH1domain-catalytic). Particulars: concentration: 1 μM, replicates: in singlicate; n = 1.
`Cl.c1ccc(Cn2cnc3cc(Nc4ncnc5ccccc45)ccc32)cc1` [GW272142]: the “%Inh” value was 13%.

As for `O=C(Nc1ccc2c(c1)OCO2)NC1CCN(c2ccnc(NCc3ccc(F)cc3)n2)CC1` [GSK1379859], the “%Inh” value was found to be 0%.

Turning to `CCn1c(-c2ccoc2)nc2cnccc21` [SB-733887], the “%Inh” value is reported as 27%.

With `COc1cc2nccc(Nc3ccc(OCc4ccc(NC(C)=O)cc4)cc3)c2cc1OC.Cl` [GW440135], the “%Inh” value is on record as 9%.

With `CCC(=O)c1c(-c2ccccc2)c2cc(Cl)ccc2c(=O)n1Cc1cc(S(C)(=O)=O)n(CC(F)F)n1`, the “%Inh” value is reported as 0%.

As to `Nc1nc(-c2ccccc2F)c(-c2ccnc3ccccc23)s1` [GW560459], the “%Inh” value was found to be 7%.

Consider `COc1ccc(-c2coc3ccc(-c4nnc(SCc5cccc(C#N)c5)o4)cc23)cc1`, for which the “%Inh” value is recorded as 10%.

As to `CCn1c(-c2nonc2N)nc2ccccc21` [SB-693162/GW549034], the “%Inh” value is on record as 0%.

Regarding `Nc1ncnc2c1ncn2-c1cccc(F)c1` [SKF-97560], the “%Inh” value turned out to be 38%.

Turning to `COc1cc2ncn(-c3cc(OCc4ccc(S(C)(=O)=O)cc4)c(C(N)=O)s3)c2cc1OC` [GW869979], the “%Inh” value was 17%.

As for `Cc1c(Cn2c(C)nn3c(=O)cc(N4CCO[C@H](C)C4)nc23)cccc1C(F)(F)F` [GSK2373690], the “%Inh” value was 0%.

As to `COC(=O)c1c(-c2ccccc2)c2cc(Br)ccc2c(=O)n1Cc1ccc(S(C)(=O)=O)cc1`, the “%Inh” value was determined as 7%.

Regarding `COc1cc2ncn(-c3cc(OCc4ccncc4Br)c(C(N)=O)s3)c2cc1OC` [GW854278], the “%Inh” value is 0%.

On to `O=C1NC(=O)C(c2ccccc2)=C1Nc1cccc(O)c1` [SB-390534], for which the “%Inh” value worked out at 14%.

`COc1ccc(CNC(=O)NC2CCN(c3ccnc(Nc4ccc(F)cc4)n3)C2)cc1` (centres unmarked) [GSK1379706]: the “%Inh” value worked out at 27%.

In the case of `COc1cc2nccc(Nc3cccc(Oc4ccccc4)c3)c2cc1OC.Cl` [GW284543], the “%Inh” value was found to be 5%.

Regarding `Cc1nnc(-c2ccc(C)c(-c3ccc(C(=O)O)cc3)c2)o1` [GW608005], the “%Inh” value worked out at 15%.

As for `Cc1cccc(-c2nc(Nc3ccc4c(cnn4C)c3)c3ccccc3n2)n1` [GW876731], the “%Inh” value came to 20%.

Regarding `Cc1nc(N(C)[C@H]2CN(C(=O)CC#N)CC[C@H]2C)c2cc[nH]c2n1`, the “%Inh” value is recorded as 15%.

As for `COc1cc(Nc2ccnc3ccc(C(F)(F)F)cc23)cc(OC)c1OC` [GW577382], the “%Inh” value came out at 19%.

For `COc1cccc(-n2cnc3c(N)ncnc32)c1` [SKF-97416], the “%Inh” value is 83%.

As for `COc1ccc(-c2cc3c(C)nc(N)nc3n([C@H]3CC[C@H](OCCO)CC3)c2=O)cn1`, the “%Inh” value was determined as 0%.

Regarding `COc1cc2ncn(-c3cc(OCCCc4ccccc4)c(C(N)=O)s3)c2cc1OC` [GSK205189], the “%Inh” value is given as 0%.

For the molecule `CN1C(=O)C(Nc2ccccc2)=C(c2ccccc2)C1=O` [SB-300079], the “%Inh” value worked out at 0%.

Regarding `O=C(NCc1cccs1)c1cc(C(=O)c2c(Cl)cccc2Cl)c[nH]1` [GW823670], the “%Inh” value stood at 1%.

As to `CCCNC(=O)Nc1ccc(Oc2ncnc3ccn(C)c23)cc1`, the “%Inh” value amounted to 13%.

As to `Nc1nccc2scc(-c3ccc4c(c3)CCN4C(=O)Cc3ccccc3)c12` [GSK2576924], the “%Inh” value is 14%.

In the case of `CCC(=O)c1c(-c2ccccc2)c2cc(Cl)ccc2c(=O)n1Cc1cc(S(C)(=O)=O)n(CCC(C)(C)O)n1`, the “%Inh” value is 0%.

Take `Nc1nc(N)c2nc(-c3ccccc3)[nH]c2n1` [SKF-12778]: the “%Inh” value was determined as 43%.

Take `COc1ccc(-c2cc3c(C)nc(N)nc3n([C@H]3CC[C@H](O)CC3)c2=O)cn1`: the “%Inh” value is recorded as 0%.

With `Cc1ccccc1COc1cc(-n2cnc3cc(Cl)ccc32)sc1C(N)=O` [GW813349], the “%Inh” value is on record as 5%.

Regarding `COc1ccc(-n2cnc3c(N)ncnc32)cc1` [SKF-97236], the “%Inh” value is 11%.

Turning to `COC(=O)c1c(-c2ccccc2)c2cc(C)ccc2c(=O)n1Cc1ccccc1`, the “%Inh” value was found to be 0%.

Take `O=C(Nc1n[nH]c2cc(-c3ccccc3F)ccc12)C1CC1` [SB-733371]: the “%Inh” value is reported as 0%.

Consider `COc1cc(Nc2nccc(N3CCC(NC(=O)C4COc5ccccc5O4)C3)n2)cc(OC)c1OC` (centres unmarked) [GSK1379761], for which the “%Inh” value is on record as 81%.

Take `O=C(Nc1n[nH]c2nc(-c3ccccc3)c(Cl)cc12)C1CC1` [SB-734909]: the “%Inh” value is given as 25%.

Regarding `O=c1cc(N2CCOCC2)nc2n(Cc3ccc(F)c(Cl)c3)ccn12` [GSK2297099], the “%Inh” value is on record as 0%.
